Screens from PubChem.
Epigenetic reg: derepresses silenced GFP reporter in murine cells | murine LDR cells, GFP reporter derepression, 30 h | Potency, µM (highest dose often 53.9 µM), for the others: at the highest dose GFP activation, hits mostly activators | 280,000 compounds, 0.2% hits; also: % of control where 0% means no effect; nearly all actives have a fitted effect of over 60% in size
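Derepression of a silenced CMV-GFP reporter in murine LDR cells is scored by enumerating GFP-positive cells with a laser-scanning microplate cytometer after 30 hours of treatment at 37 C.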
HttQ103 aggreg: inhibitors of mutant huntingtin aggregate formation in PC12 cells; Potency, µM (titrated, usually from 46.1 µM), for the others: top-dose activity change, negative = inhibition, usual class: inhibitors; 220,000 compounds, 1.1% hits; AID 1688; PC12 HttQ103-GFP aggregates, Acumen cytometry, 40 h; also: % is scaled to controls: 0 for no effect and ±100 for the full control effect; nearly all actives have a fitted effect of over 60% in size
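Quantitative HTS on tebufenozide-induced (100 nM) PC12 cells stably expressing polyQ103 Huntingtin exon 1–GFP. Reduction of bright GFP aggregates, detected by laser scanning cytometry after lysis, identified actives across the titration.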
NPSR antagonist: antagonists of human neuropeptide S receptor cAMP signaling | Q6W5P4 | CHO-NPSR cells, cAMP TR-FRET, antagonist mode | Potency, µM (doses to about 38.3 µM), for the others: at the top dose activity change, negative = inhibition, actives largely listed as inhibitors | 220,000 compounds, 1% hits; also: % is scaled to controls: 0 for no effect and ±100 for the full control effect; nearly all actives have a fitted effect of over 50% in size
Target sequence (Q6W5P4 whole entry, looked up): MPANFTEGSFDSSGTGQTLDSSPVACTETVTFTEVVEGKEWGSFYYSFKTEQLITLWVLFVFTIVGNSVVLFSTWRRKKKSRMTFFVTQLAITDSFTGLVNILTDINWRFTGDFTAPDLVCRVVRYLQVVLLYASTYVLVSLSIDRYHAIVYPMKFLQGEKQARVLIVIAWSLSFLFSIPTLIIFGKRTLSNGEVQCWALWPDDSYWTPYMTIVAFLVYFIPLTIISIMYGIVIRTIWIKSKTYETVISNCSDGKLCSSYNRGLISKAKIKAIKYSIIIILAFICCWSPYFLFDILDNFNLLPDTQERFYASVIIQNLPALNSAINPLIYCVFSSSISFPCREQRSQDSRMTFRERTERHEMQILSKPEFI
LMNA splice mod: changes lamin A minigene splicing in HeLa cells | 200,000 compounds, 0.01% hits | HeLa LMNA splicing GFP/RFP minigene ratio, 48 h | Potency, µM (series often up to 46.1 µM), inactives show at the top dose ratio change, negative = inhibition, usual class: inhibitors; active = well fitted inhibition curve with a large enough effect in the signal ratio, with a control signal flat, not every such curve was filed as active; inconclusive = small, poorly fitted or top-dose-only effect, or effect the other way, or a change in a side signal; the % refers to the signal ratio; also: % is scaled to controls: 0 for no effect and ±100 for the full control effect
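Read-out is the ratio of GFP to DsRed2 object intensity, acquired by 488 nm laser-scanning cytometry on HeLa lamin A-EGFP minigene reporter cells. Compound incubation 48 hrs at 37 °C in Opti-MEM with 2% FBS; DMSO 0.5% final.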
HTT cytoprotect: cytoprotection in Huntington HTT-Q103 PC12 cell model; 230,000 compounds, 0.14% hits; PC12 HTT-Q103 induced, cytoprotection, ATP luminescence, 40 h; Potency, µM (titrated, usually from 56.4 µM), for the others: cytoprotection (ATP increase), most hits filed as activators; also: % of control where 0% means no effect; nearly all actives have a fitted effect of over 45% in size
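Rat PC12, Q103 Htt exon1-GFP fusion, ecdysone promoter; tebufenozide inducer 100 nM final; compound titration; qHTS, 1500 cells/well; ATPlite luminescent read.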
Starred values were filed as active, the others as inactive; ? = inconclusive; nt = no result given; ! = a repeat was not active; [ ] = another dose, or the depositor's remark. Most compounds without a hit are left out; they make up all but 1.5% or so of the library. Unless noted, calls follow the shape of the dose curve; as a rule, active = well fitted curve in the direction sought with a large enough effect; inconclusive = small, poorly fitted or top-dose-only effect, or another doubt; inactive = no such curve, though single readings can be large; an effect the other way counts as inactive or inconclusive. Potency is read from the fitted curve at half-maximal effect.

SMILES	Epigenetic reg	HttQ103 aggreg	NPSR antagonist	LMNA splice mod	HTT cytoprotect
CC(C)N1CCc2c(sc(NC(=O)c3cc4cc([N+](=O)[O-])ccc4s3)c2C(N)=O)C1	?	6.9%[9.22 µM]	-5.6%	nt	-35.0%
O=C(O)c1ccc(F)c(S(=O)(=O)Nc2cccc(F)c2)c1	4.8%	nt	nt	nt	nt
CCSc1ncc(Cl)c(C(=O)Nc2sc3c(c2C(=O)NC)CCCC3)n1	7.08µM*	nt	nt	nt	nt
Nc1c(C(=O)Nc2ccccc2Br)sc2nc(-c3cccs3)ccc12	7.7%	nt	nt	nt	nt
CCc1ccc(-n2nnc(-c3nc(-c4ccc(C)cc4)no3)c2N)cc1	2.1%	nt	nt	nt	nt
Clc1ccc2c(NCc3ccccn3)ncnc2c1	-5.6%	-39.6%	-6.2%[46.1 µM]	-3.3%	2.1%
COC(=O)CCCNC(=O)c1ccc2[nH]c(C)c(C)c2c1	-0.8%	1.26µM*	-3.1%	?	-10.6%
N=c1n(CC(=O)c2ccc([N+](=O)[O-])cc2)c2ccccc2n1Cc1ccccc1	22.4µM*	?	-18.7%	-9.6%	-17.0%[10 µM]
COc1ccc(C(=O)/C=C2\Sc3ccccc3N2C)cc1	-2.7%	-13.7%[9.22 µM]	-44.0%	3.5%[46 µM]	-31.1%[10 µM]
CCC(Oc1ccccc1)C(=O)Nc1nnc(C(F)(F)F)s1 (configuration not stated)	-3.2%	25.1µM*	3.9%[46.1 µM]	?	-0.3%[10 µM]
Cc1cc(C)c(Nc2cc(S(=O)(=O)O)c(N)c3c2C(=O)c2ccccc2C3=O)c(C)c1	5.7%	21.1%	5.01µM*	-2.7%	24.6%[10 µM]
Cc1ccc(C2=CC(c3ccc(N(C)C)cc3)n3nnnc3N2)cc1 (configuration not stated)	19.1%	10µM*	-11.4%[46.1 µM]	3.9%	-21.8%
O=C(Nc1ccccc1N1CCN(C(=O)c2ccccc2)CC1)c1cc2ccccc2o1	-1.1%	-5.4%	3.98µM*	17.4%	-32.7%
Cc1nc2c(=O)n(C)c(=O)n(C)c2nc1Cl	?	10µM*	-31.0%	?	-89.8%[10 µM]
Cc1cc(NS(=O)(=O)c2ccccc2)c(C)c(Cl)c1O	0.0%	-4.7%	-16.0%[46.1 µM]	?	-15.6%
Cc1ccc(Cl)cc1N1CCN(C(=O)c2cc(S(=O)(=O)N3CCCCC3)cn2C)CC1	1.7%	nt	nt	-14.9%[46 µM]	nt
Cc1sc2ncn(CCn3cnc4sc(C)c(C)c4c3=O)c(=O)c2c1C	-2.1%	0.447µM*	-8.6%[46.1 µM]	?	6.4%
CS(=O)(=O)N1CCCc2cc(C(=O)Nc3cccc(C(F)(F)F)c3)ccc21	8.5%	nt	nt	nt	nt
COC(=O)c1ccccc1NC(=O)c1cc(-c2ccc(Cl)cc2)on1	-1.8%	nt	nt	nt	nt
CCN(c1cccc(C)c1)S(=O)(=O)c1ccc(O)c(C(=O)O)c1	1.0%	nt	nt	nt	nt
O=C(c1cccs1)N1CCc2c([nH]c3ccccc23)C1c1ccc(Cl)cc1 (configuration not stated)	-1.1%	-16.4%	10µM*	?	-32.7%
CN1CCN(c2nc3ccccc3nc2C(C#N)C(=O)OC2CCCCC2)CC1 (configuration not stated)	-0.7%	12.6µM*	-22.8%[7.67 µM]	-8.6%	-100.6%
CCCCN(CC)C(=O)Cn1ncc2c3ccccc3n(CCC)c2c1=O	0.0%	nt	nt	-10.2%[46 µM]	nt
COc1ccc(C(=O)COC(=O)CNS(=O)(=O)c2ccc(C)cc2)cc1	2.3%	25.1µM*	-17.2%[46.1 µM]	3.1%	1.8%[10 µM]
CCc1ccc(/C=C2\SC(=S)N(CCC(=O)N3CCN(C)CC3)C2=O)cc1	-3.0%	11.7%	11.9%	?	17.8µM*
O=C(COc1ccccc1)NCCc1csc(-c2ccc(Cl)cc2)n1	1.7%	nt	nt	?	nt
O=C(O)C1CC=CCC1C(=O)N1CCN(c2nc(-c3ccccc3Cl)c3cc(Br)ccc3n2)CC1 (configuration not stated)	-1.0%	2.7%	12.6µM*	?	-7.3%
Cc1ccc(C)c(CN2CCC(CNC(=O)C(CC(C)C)N3Cc4ccccc4C3=O)CC2)c1 (configuration not stated)	-1.2%	nt	nt	-20.4%[46 µM]	nt
CCOC(=O)c1cnc(-n2nc(C)cc2C)nc1NCCc1ccccc1	2.4%	12.6µM*	12.6µM*	?	-69.9%
O=C(COc1ccc(Cl)cc1)Nc1ncc([N+](=O)[O-])s1	-0.9%	12.6µM*	-15.7%	?	-58.8%
